AmpC inh no detg: inhibitors of E. coli AmpC beta-lactamase without detergent; AID 485341; AmpC nitrocefin hydrolysis, absorbance 480 nm, 0.0001% Triton; 0.52% of 330,000 active; P00811; Potency, µM (doses to about 57.1 µM), hits mostly inhibitors; also: nearly all actives have a fitted effect of over 20% in size
Target sequence (P00811 whole entry, looked up): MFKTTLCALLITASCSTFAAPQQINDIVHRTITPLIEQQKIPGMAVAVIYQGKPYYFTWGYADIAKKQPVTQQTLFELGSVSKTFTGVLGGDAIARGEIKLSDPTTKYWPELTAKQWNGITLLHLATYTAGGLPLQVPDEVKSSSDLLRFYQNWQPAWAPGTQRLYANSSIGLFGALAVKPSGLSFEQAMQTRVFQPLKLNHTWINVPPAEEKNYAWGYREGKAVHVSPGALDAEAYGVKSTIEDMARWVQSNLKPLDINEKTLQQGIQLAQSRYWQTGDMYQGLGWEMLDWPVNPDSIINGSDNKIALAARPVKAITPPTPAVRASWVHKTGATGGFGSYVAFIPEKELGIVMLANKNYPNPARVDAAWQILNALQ
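20 mM phosphate pH 7.0 + 0.01% (detergent screen) or 0.0001% Triton X-100; 5.3 nM AmpC reagent; cpd preinc 15 min RT; nitrocefin (800 uM stock) to start; A480 q20 s × 4 min; Activity was normalised to no-enzyme and no-compound control wells.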
Pf growth 48h: P. falciparum growth inhibition at 48 hours (one generation); Potency, µM (series often up to 28.7 µM), most hits filed as inhibitors; P. falciparum luciferase growth in erythrocytes, 48 h; 5.9% of 310,000 active
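In quantitative HTS format, infected erythrocytes bearing luciferase-reporter parasites were treated for a single generation at 37 C. Luminescence after adding detection reagent served as the growth measure.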
AMA1-RON2 inh: disrupts binding of P. falciparum AMA1 to RON2; 0.2% of 360,000 active; Potency, µM (top dose mostly 58.2 µM), most hits filed as inhibitors; AlphaScreen AMA1-biotinylated RON2 peptide binding; also: nearly all actives have a fitted effect of over 45% in size
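AMA1 (3D7) with his tag at 25 nM final met compounds first, then biotinylated RON2 peptide at 25 nM; detection used donor plus acceptor beads, 10 µg/mL apiece, read by AlphaScreen after 30 min at room temperature.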
HCV inhibitor: inhibitors of hepatitis C virus infection | 3.4% of 340,000 active | Potency, µM (top dose mostly 41.8 µM), most hits filed as inhibitors | AID 651820 | Huh7.5.1 HCVcc-Cre infection, luciferase reporter, 44 h
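Reporter virus HCVcc-Cre (~0.5 moi) infects cells exposed to compound; seeding density 1,000 cells/well with 4 h settling beforehand. Luminescence, 15 sec read, taken 44 h post-infection following a 15 min RT substrate incubation.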
Pf growth 96h: P. falciparum growth inhibition at 96 hour, primary screen for plastid delayed-death inhibitors | P. falciparum luciferase reporter growth, 96 h | Potency, µM (series often up to 28.7 µM), most hits filed as inhibitors | 6.9% of 320,000 active | AID 504834
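Infected RBCs, 2% Hct / 0.05% parasitemia final; luciferase-reporter P. falciparum; cpd 96 h, 37 C, 5% CO2; luciferase detection reagent; luminescence.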
AmpC inh detg: blocks E. coli AmpC beta-lactamase in detergent assay; AmpC hydrolysis of nitrocefin, absorbance 480 nm, 0.01% Triton; 0.041% of 370,000 active; AID 485294; Potency, µM (doses to about 114 µM), actives largely listed as inhibitors; P00811; also: nearly all actives have a fitted effect of over 25% in size
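AmpC (5.3 nM in the dispensed reagent) in 20 mM phosphate pH 7.0 with 0.01% (detergent screen) or 0.0001% Triton X-100 was preincubated with compounds for 15 min at room temperature. Nitrocefin was then added from an 800 uM solution, and hydrolysis was followed at 480 nm.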
Numbers stand for hits; [ ] = remark or other dose. This is a sample that favours compounds with a hit; in the whole collection about 11% have one here. Calls follow the shape of the dose curve; as a rule, active = well fitted curve in the direction sought with a large enough effect; inconclusive = small, poorly fitted or top-dose-only effect, or another doubt; inactive = no such curve, though single readings can be large; an effect the other way counts as inactive or inconclusive.

How did Cc1ccc(-n2c(C)cc(C(=O)COC(=O)c3c(C)noc3C)c2C)cc1 do in these assays?
AmpC inh no detg: inactive; Pf growth 48h: inactive; AMA1-RON2 inh: inactive; HCV inhibitor: 0.316µM; Pf growth 96h: inactive; AmpC inh detg: inactive

What do the screens show for `CCOc1ccc(-c2c(=O)n(OCc3ccc([N+](=O)[O-])cc3)c3ccccc3[n+]2[O-])c(OCC)c1`?
AMA1-RON2 inh: inactive; HCV inhibitor: inactive

How did CS(=O)(=O)N1CCN(c2ccccc2NC(=O)C(c2ccccc2)c2ccccc2)CC1 do in these assays?
AmpC inh no detg: inactive; Pf growth 48h: 10.4µM; AMA1-RON2 inh: inactive; HCV inhibitor: inactive; AmpC inh detg: inactive

Results for Nn1c(SCc2ccccn2)nncc1=O ?
AmpC inh no detg: inactive; Pf growth 48h: inactive; AMA1-RON2 inh: inactive; HCV inhibitor: inactive; Pf growth 96h: 11.7µM; AmpC inh detg: inactive

What do the screens show for `Cc1ccc(C(C)C)c(OCC(=O)Nc2ccc(-c3nc4ncccc4o3)cc2C)c1`?
AmpC inh detg: inactive

What do the screens show for `O=C(CCSCCc1ccccn1)Nc1ccccn1`?
AmpC inh no detg: inactive; Pf growth 48h: inconclusive; AMA1-RON2 inh: inactive; HCV inhibitor: inactive; Pf growth 96h: inactive; AmpC inh detg: inactive

How did O=C(CSc1nc2ccccc2nc1Cc1ccc(Cl)cc1)NCCc1ccccc1 do in these assays?
AmpC inh detg: inactive

Results for Cc1cccc(/C=N/c2sc3c(c2C(=O)OC(C)(C)C)CCN(C)C3)c1O ?
AmpC inh no detg: inactive; Pf growth 48h: inconclusive; AMA1-RON2 inh: inactive; HCV inhibitor: inconclusive; Pf growth 96h: 1.9µM; AmpC inh detg: inactive

How did CN(C(=O)Nc1cn(C)c(=O)c2ccccc12)c1ccccc1 do in these assays?
AmpC inh detg: inactive

What do the screens show for `COc1ccc(S(=O)(=O)NCC(c2ccco2)N2CCN(c3ccccc3F)CC2)cc1OC` (stereo not drawn)?
AmpC inh detg: inactive

What do the screens show for `COCCN1CCCC(CNCc2cn(C)nc2-c2ccc(Oc3ccccc3)cc2)C1` (stereo not drawn)?
AmpC inh no detg: inactive; Pf growth 48h: 6.6µM; AMA1-RON2 inh: inactive; HCV inhibitor: 14µM; Pf growth 96h: inconclusive; AmpC inh detg: inactive

How did CC(C)CNC(=O)c1ccc(COc2ccc(Cl)cc2Cl)o1 do in these assays?
AmpC inh no detg: inactive; Pf growth 48h: inconclusive; AMA1-RON2 inh: inactive; HCV inhibitor: 13µM; Pf growth 96h: inactive; AmpC inh detg: inactive

How did Cc1ccc(NC(=O)C2(c3cccs3)CCOCC2)cc1Cl do in these assays?
AmpC inh detg: inactive

How did CCCc1cc(N2CCC(C(N)=O)CC2)nc(-c2ccccc2)n1 do in these assays?
AmpC inh no detg: inactive; Pf growth 48h: 5.2µM; AMA1-RON2 inh: inactive; HCV inhibitor: inactive; Pf growth 96h: inactive; AmpC inh detg: inactive

Results for CC(C)n1c(O)c(N=NC(=O)CNC(=O)Cc2ccc(Cl)cc2)c2ccccc21 ?
AmpC inh no detg: inactive; Pf growth 48h: inactive; AMA1-RON2 inh: inactive; HCV inhibitor: inconclusive; Pf growth 96h: inactive; AmpC inh detg: inconclusive

How did CC1CN(c2oc(-c3cccs3)nc2C#N)CC(C)O1 (stereo not drawn) do in these assays?
AmpC inh no detg: inactive; Pf growth 48h: 10µM; AMA1-RON2 inh: inactive; HCV inhibitor: inactive; Pf growth 96h: inactive; AmpC inh detg: inactive

How did CCOC(=O)C1=C(C)NC2=C(C(=O)c3ccccc32)C1c1ccc([N+](=O)[O-])o1 (stereo not drawn) do in these assays?
AmpC inh no detg: inactive; Pf growth 48h: 13µM; AMA1-RON2 inh: inconclusive; HCV inhibitor: inactive; Pf growth 96h: inconclusive; AmpC inh detg: inactive

What do the screens show for `Cc1sc2c(c1C)c(=O)n(-c1ccc(Cl)cc1)c(=O)n2Cc1c(F)cccc1Cl`?
AmpC inh detg: inactive

Results for Clc1ccc(-c2c[n+]3c(n2-c2ccccc2)SCC3)cc1 ?
AmpC inh no detg: inactive[11.4 µM]; Pf growth 48h: 1.2µM; AMA1-RON2 inh: inactive; HCV inhibitor: inactive; Pf growth 96h: 0.17µM; AmpC inh detg: inactive

Results for Cc1nc(NC(=O)c2ccc(OCC(C)C)cc2)sc1Cc1ccc2c(c1)OCO2 ?
AmpC inh no detg: inactive; Pf growth 48h: inconclusive; AMA1-RON2 inh: inactive; HCV inhibitor: 14µM; Pf growth 96h: inconclusive; AmpC inh detg: inactive

Results for Cn1cnnc1SCc1ccc(C(=O)NN)cc1 ?
AmpC inh no detg: inactive; Pf growth 48h: inactive; AMA1-RON2 inh: inactive; HCV inhibitor: inconclusive; Pf growth 96h: inactive; AmpC inh detg: inactive

How did CCc1ccccc1NC(=O)COC(=O)c1c(C)nsc1NC do in these assays?
AmpC inh no detg: inactive; Pf growth 48h: inactive; AMA1-RON2 inh: inactive; HCV inhibitor: 4.47µM; Pf growth 96h: inactive; AmpC inh detg: inactive

What do the screens show for `COCCN(CCOC)C(=O)CCn1c(=O)oc2ccccc21`?
AmpC inh no detg: inactive; Pf growth 48h: inactive; AMA1-RON2 inh: inactive; HCV inhibitor: inconclusive; Pf growth 96h: 1.2µM; AmpC inh detg: inconclusive

What do the screens show for `Cc1ccc(OCC(=O)N/N=C/c2ccccc2)c([N+](=O)[O-])c1`?
AmpC inh no detg: inactive; Pf growth 48h: inactive; AMA1-RON2 inh: inactive; HCV inhibitor: inactive; Pf growth 96h: inactive; AmpC inh detg: inactive

Results for COc1cccc(C(=O)NC2CC3CCCC(C2)N3Cc2ccc(C)cc2)c1 (stereo not drawn) ?
AmpC inh no detg: inactive; Pf growth 48h: inconclusive; AMA1-RON2 inh: inactive; HCV inhibitor: inactive; Pf growth 96h: inconclusive; AmpC inh detg: inactive

Results for C[C@@H]1O[C@@H](OC[C@@H]2O[C@H](Oc3c(-c4ccc(O)cc4)oc4cc(O)cc(O)c4c3=O)[C@@H](O)[C@H](O)[C@H]2O)[C@H](O)[C@H](O)[C@H]1O ?
AmpC inh no detg: inactive; AMA1-RON2 inh: inactive; HCV inhibitor: inactive

What do the screens show for `C=CCNC(=S)N/N=C/c1ccc(C)cc1C`?
AmpC inh no detg: inactive; Pf growth 48h: 10µM; AMA1-RON2 inh: inactive; HCV inhibitor: inactive; Pf growth 96h: inconclusive; AmpC inh detg: inactive

How did CCOC(=O)C1=C(CP(=O)(c2ccccc2)c2ccccc2)NC(=O)NC1c1ccc(Cl)cc1 (stereo not drawn) do in these assays?
AmpC inh no detg: inactive; Pf growth 48h: inconclusive; AMA1-RON2 inh: inactive; HCV inhibitor: inactive; Pf growth 96h: inconclusive; AmpC inh detg: inactive

How did COc1ccc(CCNC(=O)Cc2cccs2)cc1 do in these assays?
AmpC inh no detg: inactive; Pf growth 48h: inactive; AMA1-RON2 inh: inactive[11.6 µM]; HCV inhibitor: inactive; Pf growth 96h: inactive; AmpC inh detg: inactive

Screens as filed in PubChem BioAssay.
